From PubChem
ABHD5-PLIN5 inh: ABHD5-PLIN5 interaction inhibitors, primary screen, cell lysate, split luciferase complementation, luminescence; Perilipin-5 (Homo sapiens) + 1-acylglycerol-3-phosphate O-acyltransferase ABHD5 (Homo …; inhibition, % at 4 µM; AID 602281, 2012; Split G. princeps luciferase complementation, 4 h; actives 0.78% (n = 360,000);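 active = inhibition above the mean inhibition across every tested compound plus 3 SD, cut at about 22% in these data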;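 also: 0% = DMSO only wells and the 100% control is not disclosed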
B2AR ag: beta2AR agonists driving receptor internalization, primary screen, cell-based, FAP fluorogen, flow cytometry; AID 504454, 2011; Am2.2-beta2AR cells; response, % (concentration not given with the values); Beta-2 adrenergic receptor (Homo sapiens), P07550; actives 0.43% (n = 340,000);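 active = response above a set limit, near 3 SD of response in nonfluorescent compounds, cut at about 42% in these data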
NOD2 RIPK2 PPI: NOD2-RIPK2 binding disruptors in cells, primary screen, fluorescence, CHO cells, BLA complementation. Receptor-interacting serine/threonine-protein kinase 2 (Homo sapiens), O43353. CCF4 ratio. inhibition, % at 4.98 µM. actives 0.38% (n = 360,000). AID 624267, 2012; in the data active = inhibition above about 21%;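 also: 0% = vehicle only and 100% = reference blocker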
TLR9-MyD88 inh: inhibitors of TLR9-MyD88 association in cells, primary screen, cell-based, CHO, BLA complementation, fluorescence; Toll-like receptor 9 (Homo sapiens) + Myeloid differentiation primary response protein …; CCF4 FRET ratio; inhibition, % at 4.98 µM; actives 0.21% (n = 340,000); AID 504734, 2011;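 active = inhibition above the mean over all tested compounds plus 3 SD, cut at about 21% in these data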;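 also: 0% = DMSO only wells and 100% = clavulanate BLA inhibitor control wells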
Target sequence (Q99836 whole entry, looked up): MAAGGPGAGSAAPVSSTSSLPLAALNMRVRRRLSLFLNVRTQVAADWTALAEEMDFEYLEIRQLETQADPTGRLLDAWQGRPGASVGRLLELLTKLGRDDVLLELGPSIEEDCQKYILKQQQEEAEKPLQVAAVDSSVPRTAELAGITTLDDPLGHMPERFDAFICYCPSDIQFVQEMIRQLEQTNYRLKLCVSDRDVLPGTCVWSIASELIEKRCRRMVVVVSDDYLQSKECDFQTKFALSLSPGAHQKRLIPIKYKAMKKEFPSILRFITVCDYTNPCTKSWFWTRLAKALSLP
Target sequence (Q9NR96 whole entry, looked up): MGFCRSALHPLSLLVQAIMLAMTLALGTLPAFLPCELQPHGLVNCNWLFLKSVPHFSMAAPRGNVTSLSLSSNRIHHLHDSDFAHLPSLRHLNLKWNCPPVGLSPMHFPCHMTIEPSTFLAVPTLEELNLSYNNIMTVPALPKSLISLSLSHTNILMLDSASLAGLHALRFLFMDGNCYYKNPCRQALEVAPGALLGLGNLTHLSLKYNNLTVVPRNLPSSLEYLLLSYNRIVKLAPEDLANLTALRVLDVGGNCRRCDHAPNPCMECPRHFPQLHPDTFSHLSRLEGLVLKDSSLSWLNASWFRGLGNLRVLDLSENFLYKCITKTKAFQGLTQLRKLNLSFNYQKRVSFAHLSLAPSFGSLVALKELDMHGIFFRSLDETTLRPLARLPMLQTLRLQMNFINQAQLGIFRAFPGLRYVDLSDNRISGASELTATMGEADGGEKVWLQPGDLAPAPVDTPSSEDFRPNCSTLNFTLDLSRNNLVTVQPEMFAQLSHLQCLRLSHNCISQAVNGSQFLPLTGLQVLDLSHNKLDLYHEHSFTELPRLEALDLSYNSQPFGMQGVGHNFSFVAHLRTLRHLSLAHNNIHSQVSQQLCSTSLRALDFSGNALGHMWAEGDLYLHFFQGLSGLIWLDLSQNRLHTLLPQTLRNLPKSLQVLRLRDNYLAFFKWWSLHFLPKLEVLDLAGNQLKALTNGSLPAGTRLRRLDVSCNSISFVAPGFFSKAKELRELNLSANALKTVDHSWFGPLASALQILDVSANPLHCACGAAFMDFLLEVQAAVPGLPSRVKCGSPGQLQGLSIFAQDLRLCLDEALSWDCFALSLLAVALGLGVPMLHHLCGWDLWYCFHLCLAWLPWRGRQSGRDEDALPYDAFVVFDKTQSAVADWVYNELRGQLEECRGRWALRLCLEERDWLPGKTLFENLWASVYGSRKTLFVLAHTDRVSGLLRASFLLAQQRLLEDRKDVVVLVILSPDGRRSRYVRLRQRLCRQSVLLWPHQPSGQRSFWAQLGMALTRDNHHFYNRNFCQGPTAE
TLR4 MyD88 comp: inhibitors of TLR4-MyD88 association in cells, primary screen, cell-based, HeLa CL3-4, BLA complementation, FRET ratio; HeLa CL3-4 TLR4/MyD88 BLA complementation; inhibition, % at 8.4 µM; actives 0.18% (n = 200,000); AID 861, 2007; in the data active = inhibition above about 25%;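 also: 0% = vehicle and 100% = reference inhibitor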
NTR1 ag: agonists of human NTR1, primary screen, imaging, U2OS cells, beta-arrestin-GFP, high content. Neurotensin receptor type 1 (Homo sapiens), P30989. NTR1-U2OS beta-arrestin-GFP spot imaging, agonist mode. activation, % at 20 µM. actives 0.17% (n = 330,000);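 active = activation at or above 40% of the spot to cytoplasm intensity ratio, with at least 20 cells analyzed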;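 also: 0% = DMSO without peptide and 100% = 100 nM NTR1 peptide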
Starred values were filed as active, the others as inactive; · = no result shown. Only some compounds are listed: those with a hit (about 1.5% of all), similar ones and a draw of the others.

SMILES	ABHD5-PLIN5 inh	B2AR ag	NOD2 RIPK2 PPI	TLR9-MyD88 inh	TLR4 MyD88 comp	NTR1 ag
Cc1ccc(-c2nn(-c3ccccc3)cc2C=C2C(=O)CC(C)(C)CC2=O)cc1	1.1	7.6	-11.1	-2.0	-6.7	46.0*
COc1ccc(NC(=O)c2cc(-c3ccc(C)o3)nc3ccccc23)cc1OC	33.6*	8.7	-6.2	-7.9	16.9	2.9
COC(=O)C[C@H]1C=C[C@@H](NS(=O)(=O)c2ccccc2)[C@@H](CO)O1	4.1	·	-9.4	·	·	·
CC(=O)N1CCc2cc(NC(=O)C3(C)CCN3CCc3ccccc3)ccc21 (centres undefined)	5.0	·	-7.3	·	·	·
O=C(Nc1ccc2oc(=O)ccc2c1)c1ccc(-c2cccc(Cl)c2)o1	3.9	45.1*	5.4	-7.2	·	7.9
Cc1cc(C(=O)CSc2nnc(-c3cccc(F)c3)n2N)c(C)n1Cc1ccc2c(c1)OCO2	6.9	81.9*	1.4	5.3	-2.5	2.0
COc1ccccc1CNc1nc(NCc2ccccc2OC)c2sccc2n1	2.9	·	3.6	·	·	·
Cn1c(=Nc2ccc(N3CCOCC3)cc2)ccc2ccccc21	3.7	-1.1	-4.3	-3.7	4.7	-0.4
CC(C)(C)NC(=O)C[C@H]1C[C@H](C(=O)N2CCOCC2)[C@@]2(CCC3CCCC3)c3[nH]c4cc(-c5ccco5)ccc4c3CCN2C1=O	31.9*	10.7	-14.2	4.0	·	5.7
O=Cc1cc2ccccc2nc1SCc1ccc(Cl)cc1	-3.0	45.5*	7.4	15.7	-7.6	32.1
CCOc1ccccc1NC(=O)c1nc(S(=O)(=O)Cc2ccccc2)ncc1Cl	-1.5	22.7	15.1	8.7	·	10.6
CCCNC(=O)C1(C)CCN1C(=O)c1ccc(C(C)(C)C)cc1 (centres undefined)	4.9	·	-5.1	·	·	·
C[C@H]1CCCCO[C@H](CN(C)Cc2ccc(C(=O)O)cc2)[C@@H](C)CN([C@@H](C)CO)C(=O)c2cc(NS(=O)(=O)c3cn(C)cn3)ccc2O1	-0.2	·	3.3	-2.5	·	·
O=C(c1ccc(OC2CCN(Cc3ccccc3OC(F)F)CC2)cc1)N1CCCC1	3.1	-1.3	7.2	-10.0	·	-0.2
O=C(c1ccco1)N(CCC(c1ccccc1)c1ccco1)Cc1ccco1 (centres undefined)	28.4*	-10.3	-1.5	-8.3	5.8	3.2
CCN(CC)c1ccc(NC2=C(Cl)C(=O)c3ccccc3C2=O)cc1	-1.2	74.3*	2.0	1.4	-5.4	·
Nc1c(C(=O)c2ccc(Cl)cc2)sc2c1c(=O)[nH]c(=O)n2-c1ccccc1	4.5	-3.0	-11.2	8.1	0.2	22.3
C[C@@H](c1ccccc1)N1C[C@H](COCc2ccccc2)Oc2cc(N3CC[C@H](O)C3)ccc2S1(=O)=O	-12.8	·	9.4	·	·	·
COc1ccc(OC)c(N2C(=O)c3ccccc3C2c2nnnn2-c2ccc3c(c2)OCCO3)c1 (centres undefined)	-0.2	·	-12.7	·	·	·
CCCCC(=O)O[C@H]1CC[C@H]2[C@@H]3CCc4cc(O)ccc4[C@H]3CC[C@]12C	-6.9	42.6*	4.5	-2.8	-8.4	30.3
CCc1ccc(NC2=NCC(c3ccccc3)S2)cc1 (centres undefined)	-12.3	66.6*	-8.1	-8.0	-5.5	6.2
Cn1c(=O)cc(OCCCC(=O)NCc2ccccn2)c2ccccc21	-0.7	4.9	-5.6	2.4	-2.2	1.2
COc1ccc(-c2cc(C(F)(F)F)nc(N)n2)cc1	1.7	-13.1	3.7	0.8	-4.3	1.3
CCOC(=O)/C(=C/c1ccc(OC(=O)c2ccncc2)cc1)C(C)=O	9.0	4.2	-12.4	-17.3	7.2	0.5
COc1cc(OC)c(C(=O)C=Cc2ccc(OC)c(OC)c2)c(OC)c1	19.6	1.2	-35.5	-1.0	·	·
SMILES	ABHD5-PLIN5 inh	B2AR ag	NOD2 RIPK2 PPI	TLR9-MyD88 inh	TLR4 MyD88 comp	NTR1 ag
CCCCCCCCCCn1c2c(c(=N)c3c1CCC3)CCC2	23.0*	13.0	16.9	-12.1	9.9	42.1*
O=C(N/N=C/c1coc2ccccc2c1=O)c1cn(-c2ccccc2)nc1-c1ccccc1	2.8	56.9*	2.7	-9.9	-2.2	3.7
CCOC(=O)C1CCCN(C(=O)Cn2sc3nc(C)cc(C)c3c2=O)C1 (centres undefined)	64.5*	14.8	18.1	8.7	10.0	-1.4
CN(C)CCCN(C(=O)COc1ccccc1)c1nc2c(F)cccc2s1	7.5	-4.6	5.1	5.1	-13.0	-1.5
CCOC(=O)C(=O)Nc1cccc(C(=O)OCC)c1	8.6	63.7*	3.2	-11.2	8.2	0.1
CCc1ccc(S(=O)(=O)/N=C2/C=C(Sc3ncn[nH]3)C(=O)c3ccccc32)cc1	32.3*	55.1*	-2.2	-14.4	-10.0	·
CC12CCC(O)CC1=CCC1C2CCC2(C)c3[nH]ncc3CC12 (centres undefined)	7.5	12.1	-15.0	-6.0	·	·
O=C(COC(=O)/C=C/c1cccc(F)c1)NCc1ccc2c(c1)OCO2	0.5	·	-13.3	5.0	·	·
COc1ccc(NC(=O)C2Cc3c(-c4ccc5c(c4)OCO5)ccnc3O2)cc1 (centres undefined)	-8.1	·	8.2	·	·	·
CC1(C(=O)Nc2ccc(Cl)cc2)Cc2c(-c3cccc(C(F)(F)F)c3)ccnc2O1 (centres undefined)	-7.9	·	11.5	·	·	·
COc1ccc(-c2nn(-c3ccccc3)cc2/C=N/NC(=O)c2ccc(Br)o2)cc1	-3.3	60.9*	7.6	-12.8	-6.3	7.2
N#Cc1ccc(OCC(=O)OCC(=O)c2ccc[nH]2)cc1	1.2	48.7*	2.0	5.3	·	0.1
CC(=O)c1ccc(Nc2nc(C(N)CCc3ccccc3)cs2)cc1 (centres undefined)	-0.8	·	-14.0	·	·	·
CC(=O)Nc1ccc2c(c1)CCc1ccccc1-2	16.6	17.0	4.2	6.0	·	0.8
O=C(O)c1cc(Nc2cc(Cl)c3nonc3c2[N+](=O)[O-])ccc1O	22.9*	-0.1	-7.0	6.6	·	1.1
O=C(CSc1nnc(-c2ccco2)c(-c2ccco2)n1)Nc1ccccc1	26.1*	-3.1	3.9	-1.2	-3.6	0.4
O=[N+]([O-])c1ccc(O)c2ncccc12	-3.0	0.2	-15.3	7.7	-7.0	4.3
COc1ccccc1C(C[N+](=O)[O-])c1c[nH]c2ccccc12 (centres undefined)	12.6	14.4	1.7	-4.1	·	1.4
COC(=O)Cc1ccc(OC2(C)CCN(Cc3ccccc3)C2)cc1 (centres undefined)	-11.1	·	-1.4	·	·	·
CCN(CC)CCCN=C1N[C@@H](c2cccc(F)c2)C(C(=O)OC)=C(C)N1Cc1ccccc1	8.2	65.9*	-10.7	-2.1	·	5.1
COc1ccc(/C=C\C(=O)O[C@@H]2C(O)C(O[C@@H]3OC(C)[C@H](O[C@@H]4OCC(O[C@H]5O[C@H](CO)[C@@H](O)C(O)C5O)C(O)C4O)C(O)C3O)[C@H](OC(=O)[C@]34CCC(C)(C)C[C@@H]3C3=CCC5[C@@]6(C)CC(O)C(O[C@@H]7OC(CO)C(O)[C@H](O)[C@H]7O)[C@@](C)(C(=O)O)C6CC[C@@]5(C)[C@]3(CO)CC4)O[C@H]2C)cc1 (some centres undefined)	15.8	-2.5	13.1	23.9*	·	12.1
